Source: PubChem BioAssay (several laboratories)
HSP90 inh: HSP90 inhibitors, primary screen, cell lysate, luminescence | 290,000 tested, 0.91% active | inhibition, % at 5.6 µM | Rabbit reticulocyte lysate, luciferase refolding luminescence, 3 h | Heat shock protein HSP 90 (rabbit reticulocyte lysate; luciferase refolding);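 active = inhibition above the screen-wide mean plus 3 SD, computed separately per campaign, cut at about 16% in these data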;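 note: inhibitors lower the luminescence because luciferase stays unfolded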
HSF1 inhib: HSF1 inhibitors in luciferase reporter cells, primary screen, cell-based, NIH3T3, luminescence; NIH3T3-HGL HSE-luciferase, MG132-induced, luminescence 8 h; hits give low values; activity change, negative = inhibition, % at 7.5 µM (by protocol); 300,000 tested, 0.77% active;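 active = more than half of replicate wells show activity change below -50%, luminescence cut by over half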;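 note: luciferase reports HSF-1 transcriptional activity via heat shock element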
Platelet DG rel: inhibitors of platelet dense granule secretion, primary screen, cell-based, MLPCN, human platelets; human platelet-rich plasma, SFLLRN dense granule ATP release, luminescence; inhibition, %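 (compounds screened at 7.5 µM in platelet-rich plasma)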; 300,000 tested, 0.22% active;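 active = mean replicate score, as percent of positive control, at or above 50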
MPTP inh: mitochondrial permeability transition pore inhibitors, primary screen, biochemical, isolated mouse mitochondria, absorbance | 360,000 tested, 1.4% active | inhibition, % at 10 µM | Ca2+ swelling absorbance, 30 min;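 active = inhibition of 50% or more, scaled per plate between neutral and stimulator controls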
HSF-1 act: HSF-1 activators, primary screen, NIH3T3-HGL cells, MG132 stress, luminescence, single point | NIH3T3-HGL HSF-1 luciferase reporter, 8 h; 100% = twice DMSO control signal | activation, % at 9 µM | 300,000 tested, 1.7% active;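 active = mean replicate activation of at least 50% with a set share of replicates each reaching 50%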
dFosB act: activators of delta FosB homodimer, primary screen, biochemical, fluorescence polarization, TAMRA-CDK5 oligo, single point | Protein FosB (Mus musculus), P13346 | purified delta FosB; percent of positive-control signal above neutral wells | activation, % at 25 µM | 340,000 tested, 0.99% active | AID 493131, 2011;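 active = mean activation above about 17%, with every replicate also reaching it, limit read from the data, passing the limit was not always enough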
Target sequence (P13346 whole entry, looked up): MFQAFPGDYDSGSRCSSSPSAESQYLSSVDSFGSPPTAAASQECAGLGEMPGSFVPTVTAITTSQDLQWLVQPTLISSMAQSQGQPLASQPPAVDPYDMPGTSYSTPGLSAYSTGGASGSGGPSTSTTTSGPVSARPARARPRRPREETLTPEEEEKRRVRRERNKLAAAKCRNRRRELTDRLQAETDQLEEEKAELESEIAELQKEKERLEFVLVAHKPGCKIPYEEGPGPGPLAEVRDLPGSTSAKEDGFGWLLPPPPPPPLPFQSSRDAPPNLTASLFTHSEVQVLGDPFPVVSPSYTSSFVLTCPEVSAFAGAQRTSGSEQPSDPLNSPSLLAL
Of the large screens only hits and unclear results are named; the others gave an inactive call. Only some compounds are listed: those with a hit (about 4.9% of all), similar ones and a draw of the others.

O=C(Cc1ccc(Br)cc1)OCC(=O)c1ccc[nH]1	none (no result: HSP90 inh, HSF1 inhib, Platelet DG rel, HSF-1 act)
O=C(Nc1ccc(Cl)c(C(=O)N2CCOCC2)c1)c1ccccc1	none
Cc1nc(NS(=O)(=O)c2ccccc2)sc1C(=O)NNS(=O)(=O)c1ccccc1	none
Cc1ccc(Nc2nnc(SCC(=O)Nc3ccc(S(=O)(=O)N4CCOCC4)cc3)s2)cc1	HSF-1 act 72
CN1CCN(C(=O)Nc2ccc([N+](=O)[O-])cc2)CC1	none
COc1ccc2cc(C(=O)CS(=O)(=O)c3ccccc3)c(=O)oc2c1	none
COc1cccc(NC(=O)COc2ccccc2C(N)=O)c1	HSF-1 act 71.2
Cc1ccc(NC(=O)COC(=O)/C=C/c2ccc(Br)o2)cc1S(=O)(=O)N(C)C	HSF-1 act 80.7
O=C(Nc1nc(-c2ccccn2)cs1)c1ccc(Cl)s1	HSF-1 act 223
Cn1cc(-c2csc(C(O)c3ccc(F)c(F)c3)n2)cn1 (stereo not given)	none (no result: HSP90 inh, HSF1 inhib, Platelet DG rel, HSF-1 act, dFosB act)
CCCCOc1ccc(C(=O)Nc2cc(C)c(OCC(=O)N3CCOCC3)c(C)c2)cc1	none
CNC(=S)N(CCc1c(C)[nH]c2ccc(F)cc12)Cc1cccnc1	HSF1 inhib -86
COCCN(C(=O)COC(=O)/C=C/c1ccc2ccccc2n1)c1c(N)n(Cc2ccccc2)c(=O)[nH]c1=O	none
CC(=O)c1cccc(OCCN2C(=O)NC(C)(C)C2=O)c1	none
O=C1c2cccc3cccc(c23)C(=O)N1OS(=O)(=O)c1ccccc1	HSF-1 act 118
Cc1c(C(=O)OCC2CCCO2)[nH]c2c1C(=O)CC(c1ccco1)C2 (stereo not given)	HSF-1 act 57
COc1ccccc1C(=O)Nc1c[nH]c(=O)[nH]c1=O	Platelet DG rel 96
O=C(CC1Sc2ccccc2NC1=O)c1ccc(Br)cc1 (stereo not given)	HSF-1 act 70
Cn1c(Cl)c(C(=O)Nc2ccccc2)c2ccccc21	none (no result: HSF1 inhib, Platelet DG rel, HSF-1 act)
O=C(Nc1ccc([N+](=O)[O-])cc1)C(=O)Nc1cccc(C(=O)O)c1	HSP90 inh 78.1, HSF1 inhib -70.8, Platelet DG rel 83.0
Nc1nc(CSc2ncn(-c3ccccc3)n2)cs1	HSF1 inhib -86
COc1c([N+](=O)[O-])c(=O)oc2ccccc12	HSF1 inhib -72
Cc1ccc(S(=O)(=O)N2CCN(C(=O)CSc3ccc(Cl)cc3)CC2)cc1	HSF-1 act 74.5
COC(=O)C1=C(COc2ccccc2)NC(=O)NC1c1ccc(Cl)cc1 (stereo not given)	HSF-1 act 53 (no result: HSP90 inh, MPTP inh, dFosB act)
COCCNC(=O)c1cccc(OC2CCN(Cc3ccc(F)c(OC)c3)CC2)c1	none
CC(=O)N1c2ccc(S(=O)(=O)N3CCCC3)cc2CC1C(=O)NCc1ccc(N(C)C)cc1 (stereo not given)	HSF-1 act 57
CCOC(=O)c1sc(N=NC2=C(O)CC(C)(C)CC2=O)c(C(=O)OCC)c1C	Platelet DG rel 60
CCOC(=O)c1ccc(NC(=O)[C@@H]2CCC(=O)N2C2OC(=O)c3c2ccc(OC)c3OC)cc1 (stereo not given in full)	none (no result: HSP90 inh, HSF1 inhib, Platelet DG rel, HSF-1 act, dFosB act)
CCn1c(=NC(=O)C2COc3ccccc3O2)sc2c(OC)ccc(OC)c21 (stereo not given)	none
O=C(Nc1ccccc1)c1nnsc1S(=O)c1ccc(Cl)cc1 (stereo not given)	HSF-1 act 156.7
O=C(NC12CC3CC(CC(C3)C1)C2)N1CCN(C(=O)c2ccco2)CC1	none
Cc1ccc(S(=O)(=O)NC(=O)C2(C)CCN2C(=O)Cc2ccc(C(C)(C)C)cc2)nc1 (stereo not given)	none (no result: HSP90 inh, HSF1 inhib, Platelet DG rel, HSF-1 act, dFosB act)
Cc1ccc(-c2csc(NC(=O)c3ccc([N+](=O)[O-])o3)n2)cc1	HSF-1 act 64.8
CCCCOc1ccccc1C1C(C(=O)OC)=CN(CC)C=C1C(=O)OC	Platelet DG rel 51
O=c1c2c3c(sc2nc(NCCO)n1Cc1ccco1)CCCCC3	HSF1 inhib -56.7
O=C(C(Cc1ccccc1)n1cccc1)N1CCN(c2ncccn2)CC1 (stereo not given)	Platelet DG rel 50
N#CC1=C(N)Oc2cc(N)ccc2C1c1ccccc1Cl (stereo not given)	HSF1 inhib -61.4
NC(=O)COC(=O)c1cc(=O)[nH]c2ccccc12	HSF1 inhib -62
CCOC(=O)NC(=O)/C(C#N)=N/Nc1c(F)cccc1F	HSF-1 act 64.2
CCC(=O)N1CCc2cc(S(=O)(=O)NCCC(=O)Nc3ccccc3C)ccc21	HSF1 inhib -65.2
COc1ccc(NC(=O)c2cnn(-c3ccccc3)c2C)cc1	Platelet DG rel 59
COc1ccc(-c2nc3ccccn3c2NCc2ccc3c(c2)OCO3)cc1	none
COc1ccccc1NC(=O)CN1CCN(CC(=O)Nc2ccccc2Cl)CC1	HSF-1 act 243
O=C(Nc1ccccc1C(=O)Nc1ccccc1)c1ccccc1F	none
Cn1nc(SCc2ccccc2)c(=O)n(C(c2ccccc2)c2ccccc2)c1=O	none (no result: HSP90 inh, HSF1 inhib, Platelet DG rel, HSF-1 act)
O=C1c2ccccc2C(=O)C1c1ccc(Br)cc1	none
Cc1cccc(N=c2oc3cc(O)ccc3cc2C(N)=O)c1	HSF-1 act 58.4
COc1ccc(Cn2c(C3CC3)nc3ccc(NC(=O)C4CC4)cc3c2=O)cc1	HSF-1 act 70
O=C(Nc1nccs1)c1sc2cc(Cl)ccc2c1Cl	HSF-1 act 56
COc1ccccc1N=c1oc2cc(O)ccc2cc1C(=O)NCC1CCCO1 (stereo not given)	none
C[C@@H]1CN([C@H](C)CO)C(=O)CCCn2nncc2CO[C@@H]1CN(C)C(=O)c1ccccc1	none (no result: HSP90 inh, HSF1 inhib, Platelet DG rel, HSF-1 act, dFosB act)
COC(C(=O)Nc1ccnn1C1CCN(C(=O)c2cccc(F)c2)CC1)c1ccccc1 (stereo not given)	none
COc1cccc(/C=N/Nc2nnc(C)n2N)c1OCc1ccccc1Cl	none
Cc1ccc(CNC(=O)c2ccc([N+](=O)[O-])o2)cc1	HSF-1 act 60.7
O=C(NC(=S)Nc1ncccn1)c1ccc(Cl)cc1Cl	HSF-1 act 64
Cc1ccc(CC2S/C(=N/N=C/c3ccco3)NC2=O)cc1 (stereo not given)	none
Cc1cc(N(C)N)nc(NC(=O)NS(=O)(=O)c2ccccc2Cl)n1	none
CC(=O)Nc1ccc2nc(NC(=O)COc3ccccc3Cl)sc2c1	none
O=C(COc1ccc(C(=O)c2ccccc2)cc1)NC1CCCCC1	Platelet DG rel inconclusive
O=C(Nc1ccc2nc3n(c(=O)c2c1)CCCCC3)c1ccccc1[N+](=O)[O-]	none
Cc1cc(C(F)(F)F)n2ncc(-c3ccc(F)cc3)c2n1	none
CCCCN(C(=O)c1cc(S(=O)(=O)N2CCOCC2)ccc1N1CCOCC1)c1ccccc1	none (no result: HSP90 inh, HSF1 inhib, Platelet DG rel, HSF-1 act, dFosB act)
COc1cccc(-c2nn(C)c3sc(C(=O)N4CCN(c5ccccn5)CC4)cc23)c1	none
Nc1ccc2c3c(ccc([N+](=O)[O-])c13)CC2	none (no result: HSP90 inh, HSF1 inhib, Platelet DG rel, HSF-1 act, dFosB act)
COc1cc(C2NC(=O)NC(C)=C2C(=O)OC2CCCCC2)cc(Cl)c1O (stereo not given)	HSF-1 act 62
CC(=O)Nc1cccc(/C(C)=N/Nc2ccc(S(=O)(=O)Nc3ccccc3C(=O)O)cc2[N+](=O)[O-])c1	none (no result: HSP90 inh, HSF1 inhib, Platelet DG rel, HSF-1 act)
